Measurements reported in PubChem BioAssay.

assay: MRP1 drug-resistance reversers in H69AR cells – cell-based, doxorubicin co-treatment, pilot screen (AID 601); conditions: H69AR cells, CellTiter-Glo, 72 h; compound alone cytotoxicity; at 10 µM

Compound	viability [%]
CC1(C)NC(=O)N(CN2C(=O)NC(C)(C)C2=O)C1=O	102
Cc1ccccc1NC(=O)C1CCC(C)(C(=O)O)C1(C)C (centres undefined)	99.8
CC(C)[C@H](NC(=O)OC(C)(C)C)c1nnc(S(=O)(=O)Cc2c(F)cccc2Cl)o1	1.65
CSC1CCCCC1(O)CSc1nc2c(cc1C#N)CCCC2 (centres undefined)	92.6
Cc1cccc(NC(=O)CCn2ccnc2C)c1	92.3
CCCSc1nnc(-c2ccccc2NC(=O)CC)c(=O)[nH]1	103
Cc1ccc(S(=O)(=O)N2CCCC2C(=O)OCc2ccco2)cc1 (centres undefined)	77.2
Cc1ccc(C2C(C#N)=C(N)Oc3cc4c(cc32)OCO4)cc1 (centres undefined)	10.2
CCNc1oc(COc2ccccc2F)nc1C#N	100
CC(C)Cc1nnc(NC(=O)CCC(=O)N2CCOCC2)s1	96.2
Cc1cccc(OCC(=O)Nc2ccccc2N2CCN(C(=O)C(C)C)CC2)c1C	88.8
CC1(C)NC(=O)N(CCOc2cccc(Cl)c2Cl)C1=O	102
Cn1c(=O)[nH]c(=O)c2c1nc(NC1CCCCC1)n2CC(=O)NC1CCCCC1	94.7
COc1ccc(Nc2ncc3c(n2)CC(c2ccc(OC)cc2)CC3=O)cc1 (centres undefined)	97.4
COc1ccc(OC)c(Nc2ncnc3c2cnn3-c2ccccc2)c1	90.5
O=C(c1ccc(-c2ccccc2)cc1)N1CCC(C(=O)N2CCCC2)CC1	104
Cc1cccc(NCc2ccccc2O)c1	94.6
CCCCC(CC)Cn1c2nc3ccccc3nc2c2c(=N)oc(C)nc21 (centres undefined)	1.91
O=C(Sc1nnnn1C1CCCCC1)c1cccs1	98.7
Cc1cc(=O)[nH]c2c1cnn2Cc1ccccc1	98.9

Compound	viability [%]
O=C(CN1CCOCC1)Nc1cccc(C(=O)Nc2cccc(C(F)(F)F)c2)c1	101
CCOC(=O)CS(=O)(=O)c1nc(-c2ccccc2)cc(C(F)(F)F)n1	1.61
CCn1c(Cc2ccccc2)nnc1SCC(=O)Nc1nc2ccccc2s1	104
CCOc1ccccc1N(CC(=O)N1CCOCC1)S(=O)(=O)c1ccccc1	99
O=C(Nc1ccc(Cl)cc1)N1CCSCC1	107
CC(=O)c1cccc(NS(=O)(=O)c2ccc3c(c2)oc(=O)n3C)c1	106
O=C1c2ccccc2C(=O)N1CCCCN1CCN(CCCCN2C(=O)c3ccccc3C2=O)CC1	97.5
CCCC1CCC(C(=O)Nn2c(C)nc3ccccc3c2=O)CC1 (centres undefined)	98.2
Cc1cnn(C(=S)NCc2ccco2)c1	84.5
Cc1ccccc1CN1CCN(CC(=O)NCc2ccco2)C1=O	83
CC1(C)C2CCC1(CS(=O)(=O)NCc1ccc(C(=O)O)cc1)C(=O)C2 (centres undefined)	108
Cc1cccc2cc(C#N)c(SCCN3CCCCC3)nc12	68.2
CC1(C)CC(=O)c2c(O)cc(O)cc2O1	99.7
Cc1nc(C)c(C(=O)C2=C(O)C(=O)N(CCN3CCOCC3)C2c2ccco2)s1 (centres undefined)	86.3
Cc1cc(C(F)(F)F)nc(SCC(=O)NC2=NC(=O)C(C)S2)n1 (centres undefined)	100
CN(c1cccc(NC(=O)COc2ccccc2)c1)S(C)(=O)=O	96
Cc1noc(C)c1COc1cccc(C(=O)Oc2ccc3c(c2)OCO3)c1	79.5
COc1ccc(N(CC(=O)Nc2ccccc2SC)S(C)(=O)=O)cc1OC	98.2
Cc1cc(C)n(S(=O)(=O)c2cc(C(=O)O)c(Cl)cc2Cl)n1	82.6
